“And” between values parts separate entries of the source, which are not always exact repeats. Identical values can stand only once. Inconclusive results are not listed. The source made the active and inactive calls. Unless noted, the call rests on the fitted dose curve; in most records, active means well fitted curve in the direction sought with a large enough effect; inconclusive means small, poorly fitted or top-dose-only effect, or another doubt; inactive means no such curve, though single readings can be large; an effect the other way counts as inactive or inconclusive.
Columns and labels:
[1] = Cell Viability - LYMP2-014 (AID 983); details: LYMP2-014 lymphoblastoid cells, viability qHTS; series mostly up to 92.2 µM;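 further: plate controls were DMSO only for no effect and 92 µM tetraoctylammonium bromide for full effect; nearly all actives have a fitted effect of over 50% in size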
Summary of the method: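 Human lymphoblastoid cells (2500/well) were pre-incubated 5 hr at 37 C, then exposed to compounds in complete medium for 24 hr at 37 C. Intracellular ATP was read by CellTiter-Glo luminescence after 30 min at room temperature; AC50 from Hill fits.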

[2] = Cell Viability - LYMP2-016 (AID 984); details: LYMP2-016 lymphoblastoid cell viability, qHTS; series mostly up to 92.2 µM; further: on the % scale 0 is the no-effect control and ±100 the full control effect; nearly all actives have a fitted effect of over 55% in size
Summary of the method: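 Human lymphoblastoid LYMP2-016 cells, 2500 per well, treated with compounds for 24 h at 37 C. Viability read as intracellular ATP by CellTiter-Glo luminescence after 30 min at room temperature; AC50 from Hill fits of concentration-response.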

[3] = Cell Viability - LYMP2-018 (AID 985); details: LYMP2-018 lymphoblastoid cells, viability (qHTS); series mostly up to 92.2 µM;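 further: compound exposure lasted 24 hr at 37 °C; plate controls were DMSO only for no effect and tetraoctylammonium bromide at 92 µM for full effect; nearly all actives have a fitted effect of over 50% in size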
Summary of the method: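 Human lymphoblastoid cells (2500/well) were pre-incubated 5 hr at 37 C, then exposed to compounds for 24 hr at 37 C in complete medium. Viability was read as intracellular ATP by CellTiter-Glo luminescence; AC50 values came from Hill-equation fits.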

[4] = Cell Viability - LYMP2-020 (AID 986); details: series mostly up to 92.2 µM;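 further: plate controls were DMSO only for no effect and tetraoctylammonium bromide at 92 µM for full effect; nearly all actives have a fitted effect of over 55% in size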
Summary of the method: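 Human lymphoblastoid cells, 2500/well, were pre-incubated 5 hr at 37 C, then exposed to compounds for 24 hr at 37 C in complete medium. Intracellular ATP was read by CellTiter-Glo luminescence, and AC50 was derived by Hill fitting of concentration-response data.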

[5] = Cell Viability - LYMP2-022 (AID 987); details: LYMP2-022 lymphoblastoid cell viability; series mostly up to 92.2 µM;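 further: 0% = DMSO alone and full effect = tetraoctylammonium bromide at 92 µM; nearly all actives have a fitted effect of over 55% in size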
Summary of the method: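 Human lymphoblastoid cells, 2500/well, preincubated 5 hr at 37 C, then exposed to compounds over a concentration range for 24 hr at 37 C in complete medium. Viability read as intracellular ATP by CellTiter-Glo luminescence after 30 min at room temperature; AC50 from Hill fits.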

[6] = Cell Viability - LYMP2-024 (AID 988); details: LYMP2-024 lymphoblastoid cell viability; series mostly up to 92.2 µM;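 further: plate controls were DMSO only for no effect and 92 µM tetraoctylammonium bromide for full effect; nearly all actives have a fitted effect of over 60% in size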
Summary of the method: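 Human lymphoblastoid cells (2500/well) in complete medium were preincubated 5 hr at 37 C, then exposed to compounds for 24 hr at 37 C. Intracellular ATP was read by CellTiter-Glo luminescence; AC50 from Hill-equation fits of concentration-response data.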

[7] = Cell Viability - LYMP2-026 (AID 989); details: LYMP2-026 lymphoblastoid cell viability, qHTS; series mostly up to 92.2 µM; further: on the % scale 0 is the no-effect control and ±100 the full control effect; nearly all actives have a fitted effect of over 50% in size
Summary of the method: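 Human lymphoblastoid cells (2500/well) in complete medium were preincubated 5 hr at 37 C, then exposed to compounds for 24 hr at 37 C. Cellular ATP was read by CellTiter-Glo luminescence; AC50 from Hill-equation fits of concentration-response data.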

[8] = Cell Viability - LYMP1-002 - Assay at 24 hr (AID 993); details: LYMP1-002 lymphoblastoid cells viability; series mostly up to 92.2 µM; further: on the % scale 0 is the no-effect control and ±100 the full control effect
Summary of the method: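 Human lymphoblastoid LYMP1-002 cells, 2500/well in complete medium, were treated with compounds for 24 h at 37 C; intracellular ATP was read by CellTiter-Glo luminescence. AC50 values came from Hill-equation fits of qHTS concentration-response data.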

[9] = Cell Viability - LYMP1-002 - Assay at 40 hr (AID 994); details: LYMP1-002 lymphoblastoid cell viability; series mostly up to 92.2 µM;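 further: 0% = DMSO only and full inhibition = 92 µM tetraoctylammonium bromide; nearly all actives have a fitted effect of over 60% in size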
Summary of the method: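 Human lymphoblastoid cells, 2500/well in complete medium, were preincubated 5 hr at 37 C, then exposed to compounds for 40 hr at 37 C. Intracellular ATP was read by CellTiter-Glo luminescence after 30 min at room temperature; AC50 from Hill-equation fits.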

[10] = qHTS Assay for Lipid Storage Modulators (AID 1519; calls by dose curve; on activity change, negative = inhibition: on the % scale 0 is the no-effect control and ±100 the full control effect); details: Drosophila S3 cells, BODIPY lipid droplet/cell ratio, laser cytometry, cells loaded with oleic acid
Summary of the method: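 Cells seeded at 5,000 per well were treated with compounds over a concentration series and loaded with oleic acid (400 uM, as added). Lipid droplet fluorescence (488 nm excitation, 500-530 nm channel) was read by laser-scanning cytometry and normalized to 20 uM Triacsin C.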

[11] = target: Ubiquitin carboxyl-terminal hydrolase 1 (Homo sapiens) (UniProt O94782); assay: Inhibitors of USP1/UAF1: Pilot qHTS (AID 504865); details: purified USP1/UAF1, Ub-rhodamine cleavage fluorescence; series mostly up to 114 µM; further: potency means the concentration at half of the fitted maximal effect; nearly all actives have a fitted effect of over 35% in size
Summary of the method: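 USP1/UAF1 complex at 1 nM preincubated 15 min at room temperature with compound, then Ub-Rho substrate added at 150 nM final. Fluorescence (480/540 nm) read kinetically in 50 mM HEPES pH 7.8, 0.5 mM EDTA, 1 mM TCEP, 0.1 mg/ml BSA, 0.01% Tween-20.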

[12] = target: Estrogen receptor (Homo sapiens) (UniProt P03372); assay: qHTS assay for small molecule agonists of estrogen receptor alpha signaling (AID 588514; calls by dose curve;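 further: 0% = vehicle only and 100% = reference agonist; nearly all actives have a fitted effect of over 70% in size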); details: ER-alpha-UAS-bla HEK293, beta-lactamase ratio, 18 h; series mostly up to 76.8 µM
Summary of the method: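 ER-alpha-UAS-bla GripTite HEK 293 cells in medium with 2% charcoal/dextran-treated FBS were treated with compound titrations at 37 C for 18 hrs; beta-lactamase reporter read by CCF4 fluorescence after 2 hrs at RT.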

[13] = target: Bile acid receptor (Homo sapiens) (UniProt Q96RI1); assay: qHTS assay for small molecule antagonists of farnesoid X receptor signaling (AID 588526; calls by dose curve; further: potency means the concentration at half of the fitted maximal effect); details: HEK293T FXR-UAS-bla, beta-lactamase ratio, antagonist mode; series mostly up to 76.7 µM
Summary of the method: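 Concentration-response titrations were fitted to the Hill equation for half-maximal inhibition and maximal response, with data normalised to 50 uM chenodeoxycholic acid and DMSO control wells. Cells: FXR-UAS-bla HEK293T, dialyzed FBS.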

[14] = target: Bile acid receptor (Homo sapiens) (UniProt Q96RI1); assay: qHTS assay for small molecule agonists of farnesoid X receptor signaling (AID 588527; calls by dose curve;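 further: 0% = vehicle basal and 100% = reference agonist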); details: HEK293T FXR-UAS-bla, beta-lactamase ratio, 16 h; activation: stronger effect = higher value
Summary of the method: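 FXR-UAS-bla HEK293T, 10% dialyzed FBS; cpds up to 92 uM titration, 16 h 37 C; CCF4 dye 2 h RT; fluorescence. Normalized to chenodeoxycholic acid 100 uM (100%) and DMSO (0%); Hill fit gives EC50, efficacy.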

[15] = target: Glucocorticoid receptor (Homo sapiens) (UniProt P04150); assay: qHTS assay for small molecule agonists of glucocorticoid receptor signaling (AID 588532; active means well fitted curve in the direction sought with a large enough effect in the signal ratio, with a control signal flat; the % refers to the signal ratio;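 further: 100% = dexamethasone at 0.1 µM and 0% = DMSO only wells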); details: HeLa MMTV-bla, beta-lactamase ratio, agonist, 18 h; stronger effect = higher value; percent of dexamethasone control, DMSO zero
Summary of the method: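 Titration series, up to 92 uM, applied to GRE-bla HeLa cells for 18 h at 37 C. Detection by CCF4 FRET substrate after 2 h at RT.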

[16] = target: Vitamin D3 receptor (Homo sapiens) (UniProt P11473); assay: qHTS assay for small molecule antagonists of vitamin D receptor signaling (AID 588541; calls by dose curve;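 further: receptor activated by calcitriol during compound treatment; on the % scale 0 is the no-effect control and ±100 the full control effect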); details: HEK293T VDR-UAS-bla, beta-lactamase ratio, antagonist mode; series mostly up to 76.7 µM
Summary of the method: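 VDR-UAS-bla HEK293T cells (2000/well, 2% charcoal-stripped FBS) were treated with titrated compounds plus 1-alpha,25-dihydroxyvitamin D3 (50 nM or 3 nM final) for 16 h at 37 C. CCF4 beta-lactamase fluorescence was read; Hill fits gave IC50.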

[17] = target: Vitamin D3 receptor (Homo sapiens) (UniProt P11473); assay: qHTS assay for small molecule agonists of vitamin D receptor signaling (AID 588543; calls by dose curve;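 further: 0% = DMSO basal and 100% = reference agonist control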); details: HEK293T VDR-UAS-bla, beta-lactamase ratio, 16 h; series mostly up to 76.8 µM
Summary of the method: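 VDR-UAS-bla HEK293T cells, 2000/well, 2% charcoal-stripped FBS; compound titration 16 h at 37 C; CCF4 beta-lactamase ratio read. Normalized to 50 nM 1-alpha,25-dihydroxyvitamin D3 (100%) and DMSO; Hill fit gives EC50, efficacy.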

[18] = qHTS assay for small molecule agonists of retinoid X receptor alpha signaling (AID 588544; calls by dose curve;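 on activation: 0% = DMSO basal wells and 100% = reference agonist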); details: HEK293T RXRa-UAS-bla, beta-lactamase reporter, 18 h; 530 nm emission
[19] = target: Retinoic acid receptor RXR-alpha (Homo sapiens) (UniProt P19793); assay: as above; details: HEK293T RXRa-UAS-bla, beta-lactamase reporter, 18 h; series mostly up to 76.7 µM
[20] = target: Thyroid hormone receptor beta (Homo sapiens) (UniProt P10828); assay: qHTS assay for small molecule agonists of thyroid hormone receptor beta signaling (AID 588545; calls by dose curve;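 further: 0% = DMSO only and 100% = 10 nM T3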); details: TR-UAS-bla GripTite HEK 293, beta-lactamase ratio, agonist mode, 18 h; series mostly up to 76.7 µM
Summary of the method: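 TR-UAS-bla-GripTite HEK 293 cells in medium with 2% charcoal/dextran FBS, 0.1 mM NEAA and 1 mM sodium pyruvate were treated with titrated compounds for 18 hrs at 37 C. Beta-lactamase reporter was read with CCF4 dye (ex 405, em 460/530 nm); EC50 from Hill fits.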

[21] = qHTS assay for small molecule antagonists of retinoid X receptor alpha signaling (AID 588546); details: HEK293T RXRa-UAS-bla, beta-lactamase ratio, antagonist mode; measured here: W530 green channel, cytotoxicity proxy;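 further: cells stimulated with 9-cis-retinoic acid as agonist; on the % scale 0 is the no-effect control and ±100 the full control effect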
Summary of the method: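 Beta-lactamase reporter inhibition, read as CCF4 fluorescence ratio (ex 405, em 460/530 nm) after 2 h at RT. HEK293T UAS-bla cells, 2500/well, were stimulated with 9-cis-RA at 500 or 100 nM final alongside test compound for 18 h at 37 C.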

Vitamin D3 receptor (Homo sapiens), sequence (P11473 whole entry, looked up): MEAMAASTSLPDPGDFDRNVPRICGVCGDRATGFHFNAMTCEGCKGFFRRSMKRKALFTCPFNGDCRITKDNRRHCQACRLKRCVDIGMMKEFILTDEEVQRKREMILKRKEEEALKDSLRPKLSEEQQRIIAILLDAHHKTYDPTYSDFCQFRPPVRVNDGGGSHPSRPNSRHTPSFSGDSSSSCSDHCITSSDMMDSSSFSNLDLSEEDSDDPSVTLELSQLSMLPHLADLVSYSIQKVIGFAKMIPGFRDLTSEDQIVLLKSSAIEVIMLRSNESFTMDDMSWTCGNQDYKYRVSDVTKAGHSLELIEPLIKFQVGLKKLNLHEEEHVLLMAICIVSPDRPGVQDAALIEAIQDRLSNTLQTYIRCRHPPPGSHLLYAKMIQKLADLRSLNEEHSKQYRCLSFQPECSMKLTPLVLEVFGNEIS
Bile acid receptor (Homo sapiens), sequence (Q96RI1 whole entry, looked up): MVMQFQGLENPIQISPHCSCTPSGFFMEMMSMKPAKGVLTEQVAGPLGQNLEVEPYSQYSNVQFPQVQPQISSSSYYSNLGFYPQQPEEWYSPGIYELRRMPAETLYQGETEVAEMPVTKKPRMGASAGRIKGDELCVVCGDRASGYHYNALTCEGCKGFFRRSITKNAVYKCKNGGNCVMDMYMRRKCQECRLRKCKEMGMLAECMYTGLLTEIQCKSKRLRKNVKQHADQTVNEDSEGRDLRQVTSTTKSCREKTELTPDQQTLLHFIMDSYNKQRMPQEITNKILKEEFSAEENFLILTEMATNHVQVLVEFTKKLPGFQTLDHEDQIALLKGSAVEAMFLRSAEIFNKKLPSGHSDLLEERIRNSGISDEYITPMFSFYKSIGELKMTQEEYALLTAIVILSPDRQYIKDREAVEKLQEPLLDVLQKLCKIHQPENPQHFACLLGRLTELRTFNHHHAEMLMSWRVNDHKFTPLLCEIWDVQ
Thyroid hormone receptor beta (Homo sapiens), sequence (P10828 whole entry, looked up): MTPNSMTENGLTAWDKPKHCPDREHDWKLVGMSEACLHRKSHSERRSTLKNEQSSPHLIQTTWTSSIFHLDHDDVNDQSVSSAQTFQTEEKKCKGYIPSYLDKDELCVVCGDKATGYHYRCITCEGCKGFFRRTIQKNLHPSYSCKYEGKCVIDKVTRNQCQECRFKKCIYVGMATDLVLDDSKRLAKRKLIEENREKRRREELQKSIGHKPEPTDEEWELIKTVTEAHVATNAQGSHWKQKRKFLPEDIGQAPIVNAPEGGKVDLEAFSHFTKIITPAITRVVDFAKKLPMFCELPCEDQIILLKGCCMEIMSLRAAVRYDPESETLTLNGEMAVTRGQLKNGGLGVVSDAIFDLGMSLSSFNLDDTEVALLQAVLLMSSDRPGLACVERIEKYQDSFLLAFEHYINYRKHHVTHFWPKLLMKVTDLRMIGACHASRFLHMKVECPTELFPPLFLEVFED
Glucocorticoid receptor (Homo sapiens), sequence (P04150 whole entry, looked up): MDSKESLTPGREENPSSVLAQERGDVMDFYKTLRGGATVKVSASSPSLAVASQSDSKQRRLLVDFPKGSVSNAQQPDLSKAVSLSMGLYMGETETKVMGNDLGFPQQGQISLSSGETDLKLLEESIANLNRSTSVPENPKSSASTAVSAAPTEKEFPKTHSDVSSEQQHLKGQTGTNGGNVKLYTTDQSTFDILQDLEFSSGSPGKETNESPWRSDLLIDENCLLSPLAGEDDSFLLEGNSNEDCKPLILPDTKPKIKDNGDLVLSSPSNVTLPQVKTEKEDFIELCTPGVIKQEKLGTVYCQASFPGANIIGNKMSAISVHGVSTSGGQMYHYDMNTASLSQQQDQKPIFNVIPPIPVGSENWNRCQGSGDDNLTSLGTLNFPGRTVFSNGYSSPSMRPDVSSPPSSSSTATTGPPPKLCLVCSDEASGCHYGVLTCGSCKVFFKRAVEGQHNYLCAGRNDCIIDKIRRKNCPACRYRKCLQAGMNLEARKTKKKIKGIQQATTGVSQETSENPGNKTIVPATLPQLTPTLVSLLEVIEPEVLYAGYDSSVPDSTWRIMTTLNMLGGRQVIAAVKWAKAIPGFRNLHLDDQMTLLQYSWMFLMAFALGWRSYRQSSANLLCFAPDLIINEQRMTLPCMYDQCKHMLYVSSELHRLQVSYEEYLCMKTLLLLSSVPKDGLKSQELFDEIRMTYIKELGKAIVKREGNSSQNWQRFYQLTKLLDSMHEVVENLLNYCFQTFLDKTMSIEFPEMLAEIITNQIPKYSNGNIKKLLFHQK
Retinoic acid receptor RXR-alpha (Homo sapiens), sequence (P19793 whole entry, looked up): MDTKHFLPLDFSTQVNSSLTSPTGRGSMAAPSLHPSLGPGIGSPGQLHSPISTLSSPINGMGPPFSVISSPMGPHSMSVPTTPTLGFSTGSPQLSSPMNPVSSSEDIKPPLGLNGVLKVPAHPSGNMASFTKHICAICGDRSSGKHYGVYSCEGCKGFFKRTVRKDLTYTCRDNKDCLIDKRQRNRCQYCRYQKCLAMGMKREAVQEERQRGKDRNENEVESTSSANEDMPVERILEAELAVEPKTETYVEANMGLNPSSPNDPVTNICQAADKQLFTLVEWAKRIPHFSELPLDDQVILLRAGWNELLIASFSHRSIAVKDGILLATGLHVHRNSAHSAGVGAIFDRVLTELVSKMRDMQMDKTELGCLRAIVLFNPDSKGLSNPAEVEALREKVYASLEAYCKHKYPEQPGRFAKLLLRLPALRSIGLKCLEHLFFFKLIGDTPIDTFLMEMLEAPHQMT
Estrogen receptor (Homo sapiens), sequence (P03372 whole entry, looked up): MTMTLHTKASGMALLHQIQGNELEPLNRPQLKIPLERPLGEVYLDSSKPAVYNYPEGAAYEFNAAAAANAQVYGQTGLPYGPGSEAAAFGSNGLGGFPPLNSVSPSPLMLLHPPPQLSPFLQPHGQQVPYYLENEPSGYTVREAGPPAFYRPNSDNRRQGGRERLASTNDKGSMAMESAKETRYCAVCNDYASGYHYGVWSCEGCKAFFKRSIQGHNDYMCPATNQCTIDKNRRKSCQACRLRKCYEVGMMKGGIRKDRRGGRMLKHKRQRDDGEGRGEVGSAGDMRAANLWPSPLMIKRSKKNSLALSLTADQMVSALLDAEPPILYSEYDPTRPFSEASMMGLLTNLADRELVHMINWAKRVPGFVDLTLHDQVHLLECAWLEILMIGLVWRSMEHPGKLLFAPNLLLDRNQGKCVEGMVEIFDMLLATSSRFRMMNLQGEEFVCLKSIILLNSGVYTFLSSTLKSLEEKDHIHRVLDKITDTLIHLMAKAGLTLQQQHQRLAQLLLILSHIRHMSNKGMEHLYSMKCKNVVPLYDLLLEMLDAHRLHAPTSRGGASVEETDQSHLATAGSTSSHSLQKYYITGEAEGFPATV
Ubiquitin carboxyl-terminal hydrolase 1 (Homo sapiens), sequence (O94782 whole entry, looked up): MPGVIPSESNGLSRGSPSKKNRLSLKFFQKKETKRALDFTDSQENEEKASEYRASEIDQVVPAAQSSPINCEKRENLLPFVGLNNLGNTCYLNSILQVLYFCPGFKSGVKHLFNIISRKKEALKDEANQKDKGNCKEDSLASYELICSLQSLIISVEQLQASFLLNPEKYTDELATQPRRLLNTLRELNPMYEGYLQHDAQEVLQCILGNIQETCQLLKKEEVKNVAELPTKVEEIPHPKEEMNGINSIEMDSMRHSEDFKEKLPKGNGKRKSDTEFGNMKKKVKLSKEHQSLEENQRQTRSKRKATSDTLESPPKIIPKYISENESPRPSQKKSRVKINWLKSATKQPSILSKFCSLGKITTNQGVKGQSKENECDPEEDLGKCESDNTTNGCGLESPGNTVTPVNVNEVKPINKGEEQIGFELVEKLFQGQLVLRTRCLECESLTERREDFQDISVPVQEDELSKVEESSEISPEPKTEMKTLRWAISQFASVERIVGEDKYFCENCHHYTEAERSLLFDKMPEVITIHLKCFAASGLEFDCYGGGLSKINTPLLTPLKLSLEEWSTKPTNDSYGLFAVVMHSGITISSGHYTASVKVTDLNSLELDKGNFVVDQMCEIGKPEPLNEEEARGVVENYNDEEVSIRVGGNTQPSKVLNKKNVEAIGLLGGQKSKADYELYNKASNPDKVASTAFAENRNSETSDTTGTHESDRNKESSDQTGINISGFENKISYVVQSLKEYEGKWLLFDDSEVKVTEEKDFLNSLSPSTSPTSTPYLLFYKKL

Oc1c(Cl)c(Cl)c(Cl)c(Cl)c1Cl
-15.3% and -8.92%: max response [21]
active: Potency [11] 79.4 µM | Potency [13] 25.1 µM
19.6%: max response [18]
-7.5%: max response ([10]; measured here: lipid channel max response)
-3.69%: max response ([10]; measured here: cell count channel max response)
inactive: outcome [1] | outcome [2] | outcome [3] | outcome [4] | outcome [5] | outcome [6] | outcome [7] | outcome [8] | Potency [9] | activity change, negative = inhibition ([10]; at 57.5 µM (top of the series)) -4.15% | Potency [12] | activation [14] 0.631% and 4.93% | activation [15] -3.18% | outcome [16] | Potency [17] | outcome [19] | Potency [20]
